Molecules are shown by their SMILES. The list shows a part of the results. Where a call stands in place of a potency, no number is given. Results filed as inconclusive are left out. Activity calls are given as the source filed them. The call rests on the fitted dose curve; in most records, active means well fitted inhibition curve with a large enough effect; inconclusive means small, poorly fitted or top-dose-only effect; inactive means no such curve, though single readings can be large or run the other way.
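Further: 44 h compound exposure; nearly all actives have a fitted effect of over 55% in size.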

The nature of this experiment: qHTS Assay for Inhibitors of Hepatitis C Virus (HCV): Cytotoxicity Counterscreen for Cherry-picked Compounds. The following applies: HCV host cell line cytotoxicity counterscreen; series mostly up to 41.8 µM. The source says:
Hepatitis C virus (HCV) infects about 200 million people in the world. Many infected people progress to chronic liver disease including cirrhosis with a risk of developing liver cancer. To date, there is no effective vaccine for hepatitis C. Current therapy based on interferon is only effective in about half of the patients and is associated with significant adverse effects. The fraction of people with HCV who can complete a successful treatment is estimated to be no more than 10 percent. Recent development of direct-acting antivirals against HCV, such as protease and polymerase inhibitors, is promising but still requires combination with peginterferon and ribavirin for maximal efficacy. In addition, these agents are associated with high rate of resistance and many have significant side effects. Due to the lack of a culture system for infectious HCV, the search for new HCV drugs has been greatly hampered. […] High-throughput screening (HTS) with an infectious HCV system would cover the complete spectrum of potentially druggable targets in all stages of HCV lifecycle, and would have more biological relevance than other cell-based assays. Moreover, targeting several key processes in the viral life cycle may not only increase antiviral efficacy; more importantly, it may also reduce the capacity of the virus to develop resistance to the compound.
The goal of this project is to identify novel HCV inhibitors as new therapies for hepatitis C, using a highly sensitive and specific assay platform based on a HCV infectious cell culture system established in the laboratory and adapted for high-throughput HCV drug screen. The primary assay was used to screen the MLPCN compound library and potential inhibitors were cherry picked for confirmation and further characterization. To evaluate the cytotoxic effect of the selected compounds, a secondary cell based counterscreen using the Promega CellTiter Glo reagent and Huh cell line was developed. The data herein is the result of the Cytotoxicity counterscreen against the cherry picked compounds. No significant activity is the desired outcome for this assay.
NIH Chemical Genomics Center [NCGC]
NIH Molecular Libraries Probe Centers Network [MLPCN]
Assay Submitter (PI): Jake Liang, NIDDK
Cells were plated in a 1536-wel tissue culture grade plates at a final concentration of 1,000 cells/well (3 uL volume). The assay plate was culture for 4 h. Then 23 nL of compounds from the library collection was added to each well and incubated for 44 h at 37C, 5% CO2. A volume of 4.5 uL CellTiterGlo reagent was to each well and the plates were incubated at room temperature for 15 min. The luminescence signal was read for 15 sec using the PerkinElmer ViewLux plate reader.
A general note: qHTS replaces the single test concentration by a dilution series.
With `CC(C)(C)c1ccc(Oc2ccc(N)cc2)cc1`, the Potency result was “inactive”.

For `Cc1cc(-c2cccs2)nc(-n2cccc2)n1`, the Potency result is “inactive”.

Consider `COc1ccc(OCCNC(=O)c2cc(C3CC3)nc3c2cnn3C(C)C)cc1`, for which the Potency entry is “inactive”.

As to `COc1ccc(NC(=O)c2sc(N3CCOCC3)nc2-c2ccccc2)c(OC)c1`, the Potency entry was “inactive”.

`COCCCn1c(SCc2cccc(OC)c2)nc2cc(OC)c(OC)cc2c1=N`: the Potency entry is “inactive”.

`Cc1c(-c2cccc(Cl)c2)nc2ccccc2c1C(=O)OCC(=O)N(C)C1CCS(=O)(=O)C1` (stereo not drawn): the Potency entry is “inactive”.

Consider `O=S(=O)([N-]c1nc2ccccc2nc1-[n+]1ccc(Cc2ccccc2)cc1)c1ccc(Br)s1`, for which the Potency entry is “inactive”.

For `Cc1ccc(C)c(N2CCN(C(=O)CCCCCn3c(=S)[nH]c4ccc(N5CCOCC5)cc4c3=O)CC2)c1`, the Potency is 9.95 µM (active).

On to `COc1ccc(C(C(=O)NC2CCCCC2)N(C(=O)CCl)c2ccccc2Cl)cc1` (stereo not drawn), for which the Potency was 2.5 µM (active).

As for `CCCOc1ccc(C(=O)C(CCC(CNCC)C(=O)c2ccc(OCCC)cc2)CNCC)cc1` (stereo not drawn), the Potency is 7.91 µM (active).

As to `CN(C)c1nc(N)nc(CSc2nnnn2-c2cccc3ccccc23)n1`, the Potency is 6.28 µM (active).

For `N#C/C(=C1\CCCN1)c1nc(-c2ccccc2)cs1`, the Potency result is “inactive”.

In the case of `CCCc1nc2ccccc2c(C(=O)OCc2nnc(-c3cc(OC)c(OC)c(OC)c3)o2)c1CC`, the Potency entry was “inactive”.

Source of the values: PubChem BioAssay AID720576 (National Center for Advancing Translational Sciences (NCATS), 2013).
